Results from PubChem BioAssay (NCATS).

biological target: Glucocorticoid receptor (Homo sapiens) (UniProt P04150); experiment: GR-GFP Redistribution (AID 450); conditions: U2OS GR-GFP nuclear translocation, laser cytometry, 2 h; series mostly up to 20.6 µM
Potency means the concentration at half of the fitted maximal effect.

Chain of Glucocorticoid receptor (Homo sapiens) (P04150 whole entry, looked up): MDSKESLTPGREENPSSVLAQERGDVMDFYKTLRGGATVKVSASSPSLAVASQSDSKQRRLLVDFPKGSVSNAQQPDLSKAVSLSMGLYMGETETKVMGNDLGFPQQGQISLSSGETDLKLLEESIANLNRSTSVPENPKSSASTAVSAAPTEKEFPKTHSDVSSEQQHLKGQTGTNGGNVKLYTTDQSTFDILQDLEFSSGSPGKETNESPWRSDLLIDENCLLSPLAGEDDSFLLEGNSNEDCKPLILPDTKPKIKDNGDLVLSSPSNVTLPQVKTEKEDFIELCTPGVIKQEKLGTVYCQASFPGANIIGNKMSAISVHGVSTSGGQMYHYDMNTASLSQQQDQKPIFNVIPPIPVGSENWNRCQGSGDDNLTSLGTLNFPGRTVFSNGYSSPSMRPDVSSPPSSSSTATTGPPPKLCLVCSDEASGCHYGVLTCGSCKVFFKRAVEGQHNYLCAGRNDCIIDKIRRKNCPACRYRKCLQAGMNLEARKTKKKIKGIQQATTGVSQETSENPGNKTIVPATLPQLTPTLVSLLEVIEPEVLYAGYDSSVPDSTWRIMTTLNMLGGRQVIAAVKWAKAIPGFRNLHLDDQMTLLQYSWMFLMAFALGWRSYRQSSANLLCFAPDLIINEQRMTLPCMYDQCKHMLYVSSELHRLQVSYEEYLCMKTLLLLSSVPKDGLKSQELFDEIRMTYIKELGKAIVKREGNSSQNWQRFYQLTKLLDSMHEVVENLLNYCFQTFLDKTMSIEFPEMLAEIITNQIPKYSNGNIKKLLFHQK

Potency, inactive:
O=C(Oc1cccnc1)c1ccco1 > 20.6 µM
CCOC(=O)c1c(N)sc(=S)c2c1CCC2 > 20.6 µM
Cc1c(O)c(CN2CCCC(C)C2)cc2c3c(c(=O)oc12)CCC3 (stereo not given) > 20.6 µM
CC(C)c1nc2n[nH]c(N)c2c2c1CCCC2 > 20.6 µM
O=C(O)CC1SC(=Nc2cccc(C(F)(F)F)c2)NC1=O (stereo not given) > 20.6 µM
O=C1CCc2nc3ccccc3c(=O)n2N1 > 20.6 µM
NS(=O)(=O)c1cc2c(cc1Cl)NC(C1C[C@H]3C=C[C@@H]1C3)NS2(=O)=O (stereo not given in full) > 20.6 µM
COc1ccc(OC)c(NC(=O)CSc2nnc(-c3ccco3)n2-c2ccc(C(=O)O)cc2)c1 > 20.6 µM
COc1ccccc1C(=O)Nc1cc(Cl)ccc1O > 20.6 µM
CCn1cc(/C=N/O)c(C)n1 > 20.6 µM
CCOC(=O)c1c(C)n(C)c2ccc(OC)c(NC(=O)CN3CCN(Cc4ccccc4)CC3)c12 > 20.6 µM
Cc1c(C)n(C(=O)CSc2nccn2C)c2ccccc12 > 20.6 µM
CC(=O)c1cc(C#N)c(SCC(=O)C(C)(C)C)nc1C > 20.6 µM
CCOC(=O)c1[nH]c2ccc(OC)cc2c1NC(=O)CCN1CCCC(C)C1 (stereo not given) > 20.6 µM
N/C(=N\S(=O)(=O)c1ccc(Cl)s1)c1ccccc1 > 20.6 µM
C=CCNc1nc(-c2ccc(O)c(C(N)=O)c2)cs1 > 20.6 µM
Cc1sc(-n2c(C)ccc2C)c(C#N)c1C > 20.6 µM
CC(NC(=O)NCCCC(=O)O)(C(F)(F)F)C(F)(F)F > 20.6 µM
COc1ccc(/C(O)=C2\C(=O)C(=O)N(Cc3ccco3)C2c2cc(OC)ccc2OC)cc1 (stereo not given) > 20.6 µM
COc1ccc(C2C(C#N)=C(C)NC3=C2C(=O)c2ccccc23)cc1 (stereo not given) > 20.6 µM
COc1cc(NC(=O)NC(C)(C(F)(F)F)C(F)(F)F)cc(OC)c1OC > 20.6 µM
CCCOc1ccc(C2/C(=C(/O)c3ccccc3)C(=O)C(=O)N2CCCN(C)C)cc1OC (stereo not given) > 20.6 µM
Cc1noc(NS(=O)(=O)c2ccc(NC(=O)COc3ccccc3)cc2)c1C > 20.6 µM
O=C(NCc1ccco1)c1cnn2c1NC(c1ccccc1)CC2C(F)(F)F (stereo not given) > 20.6 µM
O=C(CN1C(=O)c2ccccc2S1(=O)=O)c1ccccc1 > 20.6 µM
CCCOc1ccc(/C(O)=C2/C(=O)C(=O)N(CCN3CCOCC3)C2c2ccccc2)cc1 (stereo not given) > 20.6 µM
COC(=O)/C=c1/s/c(=C(\C#N)C(=O)NCc2ccco2)n(-c2ccccc2)c1=O > 20.6 µM
COCCNc1oc(-c2ccc(F)cc2)nc1C#N > 20.6 µM
COC(=O)c1ccc(CSc2nc(N3CCOCC3)c3c(c2C#N)CC(C)(C)OC3)o1 > 20.6 µM
CCOc1cccc(-c2nn3c(-c4ccccn4)nnc3s2)c1 > 20.6 µM
COc1cccc(COc2nc3c(c(=O)n(C)c(=O)n3C)n2C)c1 > 20.6 µM
CC1(C(=O)CSc2nc3ccccc3[nH]2)CCC(=O)O1 (stereo not given) > 20.6 µM
Cn1c(=O)[nH]c(=O)c2c1nc(Br)n2CCSc1ncccn1 > 20.6 µM
CCOC(=O)c1c(CN2CCN(C)CC2)n(C)c2cc(Br)c(OC)cc12 > 20.6 µM
Cc1cccc(COc2ccc(/C(O)=C3\C(=O)C(=O)N(CCN(C)C)C3c3ccncc3)cc2)c1 (stereo not given) > 20.6 µM
COC(=O)CCc1c(C)[nH]c(=S)[nH]c1=O > 20.6 µM
Oc1ccccc1-c1nc(NCCN2CCOCC2)c2ccccc2n1 > 20.6 µM
COc1ccc(Nc2nc(Nc3ccc(OC)cc3)nc(-n3[nH]c(=O)c(C)c3C)n2)cc1 > 20.6 µM
CCc1c(C(=O)O)[nH]c2ccc(Br)cc12 > 20.6 µM
COc1ccccc1N1CCN(C2CCN(C(=O)c3cc(OC)c(OC)c(OC)c3)CC2)CC1 > 20.6 µM
